TGFb SMAD3 inh – blocks TGF-b signaling; 1.2% of 410,000 active; HepG2 CAGA-GFP TGF-b/SMAD3 reporter, GFP fluorescence, 18 h; TGF-beta stimulated, 500 pg/mL final; Potency, µM (doses to about 46.1 µM), without a hit: at the highest dose activity, negative = inhibition, hits mostly inhibitors; AID 588855; further: on the % scale 0 is the no-effect control and ±100 the full control effect; nearly all actives have a fitted effect of over 65% in size
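Cell-based qHTS in HEPG2 carrying a CAGA-GFP Smad reporter; compounds added before 500 pg/mL final TGF-beta, 18 h incubation at 37 degrees C, GFP fluorescence quantified per cell by imaging cytometry.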
HepG2 viability – HepG2 cytotoxicity, counter-screen for TGF-b inhibitors; HepG2 CAGA-GFP viability, ATP luminescence, 18 h; Potency, µM (titrated, usually from 46.1 µM), for inactives: at the highest dose activity change, negative = cytotoxicity, usual class: cytotoxic; 0.76% of 410,000 active
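HepG2 CAGA-GFP cells (1000/well, DMEM with 1% FBS) received compound, then TGF-beta at 500 pg/mL final, and were incubated 18 hours at 37 degrees C. Viability was read by CellTiter-Glo luminescence. Media-only wells were set as complete cell-killing and DMSO as no toxicity.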
ATXN2 expr inh – reduces ATXN2 reporter expression in HEK-293 cells | 0.72% of 360,000 active | Potency, µM (doses to about 57 µM), for inactives: top-dose activity change, negative = inhibition, most hits filed as inhibitors | HEK-293 ATXN2-luciferase reporter, luminescence, 24 h; further: on the % scale 0 is the no-effect control and ±100 the full control effect; nearly all actives have a fitted effect of over 55% in size
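qHTS (up to 57 uM final) was run with 24 h compound exposure of reporter cells at 37 °C. Each well was multiplexed: SteadyGlo luminescence measured ATXN2-luciferase expression after a fluorogenic Gly-Phe-AFC viability readout (25 uM final).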
KB-3-1 tox – kills parental KB-3-1 adenocarcinoma cells; KB-3-1 viability, CellTiter-Glo ATP luminescence, 72 h; Potency, µM (highest dose often 46.1 µM), usual class: cytotoxic; 1.4% of 400,000 active; AID 1347075; further: on the % scale 0 is the no-effect control and ±100 the full control effect; nearly all actives have a fitted effect of over 60% in size
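72 h, 37 °C compound treatment of KB-3-1 parental cells; CellTiter-Glo added, 10 min, luminescence read. Data corrected against DMSO-only plates and normalized before curve fitting.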
ATXN viability – cell viability loss in ATXN counter-screen; S2 cells (HEK-293 line with an ATXN2-luciferase reporter) viability, CellTiter-Fluor protease fluorescence, 24 h; Potency, µM (doses to about 56.7 µM), usual class: cytotoxic; 0.49% of 400,000 active; further: nearly all actives have a fitted effect of over 40% in size
KB-V1 MDR tox – kills drug-selected multidrug resistant KB-V1 cells. Potency, µM (top dose mostly 46.1 µM), actives largely listed as cytotoxic. 3.4% of 400,000 active. KB-V1 MDR cells viability, CellTiter-Glo, 72 h; further: on the % scale 0 is the no-effect control and ±100 the full control effect; nearly all actives have a fitted effect of over 60% in size
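Following 72 h at 37 degrees C with compound, KB-V1 cell viability was read by CellTiter-Glo luminescence, medium being phenol-red-free DMEM plus 10% FBS; concentration-response parameters came from normalized, curve-fitted qHTS data.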
The depositor's hits bear a star; i = inactive; ? = inconclusive; · = no result given; ! = not active in a repeat. Only some compounds are listed: those with a hit (about 5.9% of all), similar ones and a draw of the others. The call rests on the fitted dose curve; in most records, active means well fitted curve in the direction sought with a large enough effect; inconclusive means small, poorly fitted or top-dose-only effect, or another doubt; inactive means no such curve, though single readings can be large; an effect the other way counts as inactive or inconclusive. Potency means the concentration at half of the fitted maximal effect.

SMILES	TGFb SMAD3 inh	HepG2 viability	ATXN2 expr inh	KB-3-1 tox	ATXN viability	KB-V1 MDR tox
CCOC(=O)N1CCc2cc(OC)c(OC)c3c2c1cc1cc(OC)c(OC)cc13	-15.1%	-43.1%	18.7%	4.11µM*	?	2.31µM*
CCCCCCCCNC(=O)/C(C#N)=C/c1ccccc1[N+](=O)[O-]	?	-82.5%	-14.3%	?	i	16.4µM*
CCC(CC)c1nnc(NC(=O)[C@@H](NC(=O)c2cccc(C)c2)C(C)C)s1	4.9%	-3.8%	-4.1%	i	i	i
CCC1CN(CC(=O)NC(c2ccccn2)C(F)(F)F)Cc2cc(OC)ccc2O1 (centres undefined)	·	·	·	·	i	·
COc1ccc(OC)c(Nc2cc(C(=O)NCCCN3CCOCC3)c3ccccc3n2)c1	0.2%	-17.2%	-0.8%	i	i	18.4µM*
COc1ccc(C2CC(O)(c3ccccc3)Oc3cc(OC)c(OC)c(OC)c32)cc1 (centres undefined)	?	-35.6%	-13.8%	i	?	i
c1coc(CNc2nc(N3CCCCC3)nc3ccccc23)c1	10µM*	-44.6%	?	?	?	?
CCOc1ccc(Nc2nc(Cc3nnc(SCC(=O)N(CC)CC)n3C)cs2)cc1	?	20µM*	-8.6%	i	i	i
Cc1ccc(-n2nc(C)c3c(C(F)(F)F)cc(-c4cccnc4)nc32)cc1Cl	-42.2%	-0.5%	·	·	·	·
NC(=O)CCCn1c(C(=O)c2cc(Cl)c(N)c(Cl)c2)c2ccc([N+](=O)[O-])cc2[n+]1[O-]	7.94µM*	-54.5%	?	?	28.2µM*	i
CCOc1ccc(C(=O)Nc2ccccc2N2CCCC2)cc1	1.3%	-34.5%	14.2%	23.1µM*	i	?
COC(=O)c1ccc2c(=O)n(CC3CCCO3)c(SCC(=O)Nc3ccccc3Cl)nc2c1 (centres undefined)	-12.0%	-3.4%	?	i	?	i
CCc1nc2ccc(C(=O)Nc3ccc(Cl)c(Cl)c3)cn2c1N(C)Cc1ccc(OC)cc1	11.2µM*	-44.1%	?	i	·	?
CC1(C(=O)Nc2ccc3c(c2)OCCO3)CSCC(=O)N1CCc1ccccc1F (centres undefined)	·	·	·	i	·	i
CCOC(=O)/C(C#N)=C/c1c(OCC)n(CC)c2ccccc12	0.4%	-24.2%	-18.0%	i	i	7.31µM*
CCCc1nn2c(=O)cc(COC(=O)c3cccc(NC(=O)CCc4ccccc4)c3)nc2s1	-2.1%	-17.6%	·	·	·	·
CC1=C(C(=O)N(C(C)C)C(C)C)CC(CC(=O)NCCCCc2ccccc2)C(=O)N1Cc1ccc(C(C)(C)C)cc1 (centres undefined)	11.2µM*	17.8µM*	?	?	?	?
COC(=O)c1cc(OC)c(OC)cc1NCC(=O)Nc1ccc(C)cc1	-4.1%	7.3%	-1.3%	i	?	23.1µM*
COc1cc2c(cc1OC)C(COc1cc(C)cc(C)c1)N(C(=O)COc1ccccc1)CC2 (centres undefined)	?	-26.4%	?	?	i	i
CC1CC=CC2C1C(=O)N(Cc1ccccc1)C2c1ccc(-c2ccc(N(C)C)cc2)cc1F (centres undefined)	-2.7%	1.1%	·	·	·	·
COc1cccc(C(=O)N2CCN(CCc3ccncc3)CC2)c1	-24.1%	-0.3%	·	·	·	·
COc1ccc(CCn2c(-n3nc(C)cc3C)nc3c2c(=O)[nH]c(=O)n3C)cc1	-2.3%	-27.5%	-8.3%	i	i	1.64µM*
Cc1ccc(SCc2ccc(C(=O)NCc3ccncc3)cc2)cc1	-2.3%	-8.1%	-13.6%	i	i	18.4µM*
NC(=O)CCCn1c(C(=O)c2ccc(Cl)cc2)c2ccc(C(F)(F)F)cc2[n+]1[O-]	-1.2%	-15.9%	7.0%	?	?	i
CCCCCCCC[n+]1cccc(C(=O)N(CC)CC)c1	16.4%	13.2%	·	i	i	i
SMILES	TGFb SMAD3 inh	HepG2 viability	ATXN2 expr inh	KB-3-1 tox	ATXN viability	KB-V1 MDR tox
COc1ccc(-c2csc(NC(=O)C3CCN(c4ncnc5sc(C)c(C)c45)CC3)n2)cc1OC	-24.3%	-9.0%	7.94µM*	?	i	i
O=C(Cc1ccc(-c2ccccc2)cc1)NCCS(=O)(=O)N1CCN(c2ccccc2)CC1	0.8%	-5.7%	·	·	·	·
Cc1nn(-c2ccccc2)c2sc(C(=O)Nc3cccc(Cl)c3)cc12	?	-13.0%	?	i	i	?
Cc1cc(S(=O)(=O)Nc2ccc(N(C)C)cc2)c(C)s1	-4.9%	-32.4%	3.9%	i	i	16.4µM*
COc1cccc(CNC(=O)Cn2c(SCC(=O)Nc3ccc(C)c(C)c3)nc3ccccc32)c1	?	-78.1%	-34.3%	i	?	?
COc1cc(/C=C2\N=C(c3ccccc3)NNC2=O)cc(OC)c1OC	?	-20.4%	-2.8%	4.61µM*	i	4.11µM*
COC(=O)c1cc(OC)c(OC)cc1NC(=O)CN1CCCCC1	14.3%	-13.3%	-6.5%	i	i	16.4µM*
CCCCCCCCCC[n+]1ccc(/C=C/c2c(C)[nH]c3ccccc23)c2ccccc21	2.51µM*	3.16µM*	·	5.8µM*	·	?
CN(C)CCNC(=O)c1cccc2nc3c(ccc4ccccc43)nc12	?	-67.2%	0.0%	7.31µM*	?	20.6µM*
CC(C)C[C@H](NC(=O)c1[nH]cnc1C(=O)Nc1ccccc1F)C(=O)OC(C)(C)C	?	11.2µM*	?	?	?	?
O=C(N/C(=C/c1ccco1)C(=O)N1CCCCCC1)c1ccccc1	-1.9%	-14.3%	-4.3%	i	i	i
COc1ccc(NC(=O)Nc2nnc([C@@H]3C[C@H](O)[C@@H](CO)O3)s2)cc1	-12.5%	2.2%	1.7%	i	?	i
O=C(COC(=O)/C=C/c1cccs1)Nc1nc(-c2ccccc2)cs1	-18.6%	-39.0%	4.0%	i	i	i
COc1ccc(C)cc1-n1c(=O)c2ccccc2c2ccccc2c1=O	-14.6%	3.6%	-29.9%	i	i	i
COc1cc(-c2noc(C)c2C#CC2(O)CCCCC2)cc(OC)c1OC	6.9%	-5.9%	-2.7%	?	i	14.6µM*!
Cc1ccc(-c2csc(C(O)c3cccc(Cl)c3)n2)cc1C (centres undefined)	12.6µM*	-54.5%	-1.0%	i	i	?
c1ccc(CNc2nc(N3CCN(Cc4ccccc4)CC3)nc3ccccc23)cc1	?	28.2µM*	?	?	i	23.1µM*
O=C(N/N=C\c1ccc(Cl)s1)C1COc2ccccc2O1 (centres undefined)	-0.1%	-20.9%	-32.6%	?	i	?

Bioassay records as filed in PubChem BioAssay.
